Results as given in PubChem BioAssay (Tox21).
Values joined by “and” are separate entries in the source; they are usually repeats but may differ in a detail not shown here. Equal entries are not always repeated. Records with an inconclusive call do not appear. Active and inactive are the calls of the source. Unless noted, calls come from the whole dose curve.

Assays:
[1] = Nuclear factor erythroid 2-related factor 2/antioxidant responsive element (Nrf2/ARE) small molecule agonists: qHTS cell viability counter screen in human keratinocytes (AID 1919968; active = well fitted curve in the direction sought with a large enough effect in the repeat runs; an effect the other way counts as inactive or inconclusive; note: nearly all actives have a fitted effect of over 55% in size; note: potency is the fitted concentration of half-maximal effect)
Summary of the method: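 KeratinoSens cells (HaCaT keratinocytes stably carrying an ARE-luciferase reporter) were seeded at 1,500 cells/well and rested 5 h at 37 C/5% CO2. They were then exposed to compounds in DMSO for 23 h. Viability was read by CellTiter-Fluor fluorescence after 1 h.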

[2] = target: Gonadotropin-releasing hormone receptor (Homo sapiens) (UniProt P30968); test: Human gonadotropin-releasing hormone receptor (GnRHR) small molecule agonists, calcium flux assay in GnRHR-HEK293 cells (AID 1920063); note: nearly all actives have a fitted effect of over 35% in size
Chain of Gonadotropin-releasing hormone receptor (Homo sapiens) (P30968 whole entry, looked up): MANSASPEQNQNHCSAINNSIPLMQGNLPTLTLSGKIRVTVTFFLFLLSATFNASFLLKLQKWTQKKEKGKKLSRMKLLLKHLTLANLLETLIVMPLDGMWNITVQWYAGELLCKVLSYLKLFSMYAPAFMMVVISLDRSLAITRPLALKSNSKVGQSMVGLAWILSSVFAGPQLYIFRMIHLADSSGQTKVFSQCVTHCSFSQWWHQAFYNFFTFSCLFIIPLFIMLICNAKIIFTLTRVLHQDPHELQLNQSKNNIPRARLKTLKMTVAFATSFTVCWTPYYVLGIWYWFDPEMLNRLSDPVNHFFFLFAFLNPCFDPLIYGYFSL
Summary of the method: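 HEK293 cells stably expressing human GnRHR were plated 18 h at 37 °C, loaded with calcium dye 1 h at 37 °C, then given compound in agonist mode; fluorescence (Ex/Em 480/540) read kinetically for 3 min at 1 s intervals.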

[3] = target: KiSS-1 receptor (Homo sapiens) (UniProt Q969F8); test: Human kisspeptin (KISS1R) small molecule agonists, calcium flux assay in KISS1R-HEK293 cells (AID 1920064; active = well fitted curve in the direction sought with a large enough effect in the repeat runs; an effect the other way counts as inactive or inconclusive)
Chain of KiSS-1 receptor (Homo sapiens) (Q969F8 whole entry, looked up): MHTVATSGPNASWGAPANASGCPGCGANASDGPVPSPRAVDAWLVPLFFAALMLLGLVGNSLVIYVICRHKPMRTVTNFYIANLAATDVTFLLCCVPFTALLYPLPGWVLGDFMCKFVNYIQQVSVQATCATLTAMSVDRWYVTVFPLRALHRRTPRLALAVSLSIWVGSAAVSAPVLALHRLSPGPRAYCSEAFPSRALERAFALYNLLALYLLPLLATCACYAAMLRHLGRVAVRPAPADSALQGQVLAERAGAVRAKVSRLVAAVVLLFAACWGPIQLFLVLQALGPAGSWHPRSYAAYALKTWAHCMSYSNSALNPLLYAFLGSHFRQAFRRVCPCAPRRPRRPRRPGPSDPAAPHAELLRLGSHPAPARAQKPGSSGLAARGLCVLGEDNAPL
Summary of the method: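 HEK293 cells stably expressing human KISS1R were plated 18 h at 37 °C, loaded with calcium dye for 1 h at 37 °C, then given compound by pin tool. Fluorescence (Ex/Em 480/540) was read kinetically for 3 min.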

[4] = G protein-coupled receptor (GPCR) small molecule agonists, calcium flux assay: HEK293 wild type cell line counter screen (AID 1920065)
Summary of the method: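 Cells were plated and cultured 18 h at 37 C/5% CO2, then loaded with calcium dye for 1 h at 37 C. Compounds in DMSO were pin-transferred in agonist mode, and fluorescence (Ex/Em 480/540) was read kinetically for 3 min at 1 s intervals.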

[5] = p53 small molecule agonists, cell-based qHTS assay with human liver microsomes (AID 1963577);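 note: p53 response element beta-lactamase reporter cells with liver microsomes plus NADPH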
Summary of the method: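 HLM-supplemented p53RE-bla reporter assay: 16 h compound exposure at 37 C, microsomes and NADPH each 0.5 mg/mL final, read by fluorescence intensity.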

[6] = p53 small molecule agonists, cell-based qHTS assay with rat liver microsomes (AID 1963578)
Summary of the method: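 Quantitative HTS of the Tox21 10K library: p53RE-bla cells, rat liver microsomes plus NADPH at 0.5 mg/mL final each, 16 h at 37 C, beta-lactamase fluorescence detection.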

[7] = p53 small molecule agonists, cell-based qHTS assay with rat liver microsomes: qHTS cell viability counter screen (AID 1963580); note: nearly all actives have a fitted effect of over 45% in size
Summary of the method: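 Intracellular ATP, by CellTiter-Glo luminescence, defines viability. HCT-116 p53RE-bla cells, 4,000 per well, were compound-treated in the presence of rat liver microsomes and NADPH for 16 h at 37 C.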

[8] = p53 small molecule agonists, cell-based qHTS assay: qHTS cell viability counter screen (AID 1963581); note: nearly all actives have a fitted effect of over 45% in size
Summary of the method: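 p53RE-bla HCT-116 cells were exposed to compounds for 16 h at 37 C; after the beta-lactamase FRET read in the same wells, CellTiter-Glo was added and luminescence (intracellular ATP) read after 30 min at room temperature.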

[9] = p53 small molecule agonists, cell-based qHTS assay (AID 1963582; active = well fitted activation curve with a large enough effect in the signal ratio in the repeat runs, not every such curve was filed as active; the % refers to the signal ratio)
Summary of the method: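 p53RE-bla beta-lactamase reporter cells rested 5 h at 37 C/5% CO2, then received compounds in DMSO by pin transfer and were incubated 16 h at 37 C. LiveBLAzer B/G FRET substrate was loaded for 2 h at room temperature before fluorescence reading.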

[10] = target: 5-hydroxytryptamine receptor 2A (Homo sapiens) (UniProt P28223); test: 5-hydroxytryptamine receptor 2A (HTR2A) small molecule antagonists, cell-based qHTS assay (AID 1963586); note: nearly all actives have a fitted effect of over 45% in size
Chain of 5-hydroxytryptamine receptor 2A (Homo sapiens) (P28223 whole entry, looked up): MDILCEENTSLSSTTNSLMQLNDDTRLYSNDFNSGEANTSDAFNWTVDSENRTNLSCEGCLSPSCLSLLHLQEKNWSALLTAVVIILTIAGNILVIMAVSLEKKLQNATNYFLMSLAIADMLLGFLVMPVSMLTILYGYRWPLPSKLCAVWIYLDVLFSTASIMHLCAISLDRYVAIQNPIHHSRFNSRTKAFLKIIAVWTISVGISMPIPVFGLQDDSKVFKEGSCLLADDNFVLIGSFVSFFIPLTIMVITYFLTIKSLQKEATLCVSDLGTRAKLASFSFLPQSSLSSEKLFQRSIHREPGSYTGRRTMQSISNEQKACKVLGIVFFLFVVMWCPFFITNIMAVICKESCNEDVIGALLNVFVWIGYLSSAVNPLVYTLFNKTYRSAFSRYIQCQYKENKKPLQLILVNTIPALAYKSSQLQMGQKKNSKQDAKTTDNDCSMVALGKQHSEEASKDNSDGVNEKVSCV
Summary of the method: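 Antagonist-mode intracellular calcium assay: DOI (4 nM) added after 5 min compound pre-incubation at room temperature to dye-loaded HTR2A-CHO cells. Fluorescence followed for 3 min, sampled every second.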

[11] = target: 5-hydroxytryptamine receptor 2A (Homo sapiens) (UniProt P28223); test: 5-hydroxytryptamine receptor 2A (HTR2A) small molecule agonists, cell-based qHTS assay (AID 1963587); note: nearly all actives have a fitted effect of over 30% in size
Summary of the method: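 Kinetic calcium-flux fluorescence (2 min, 1 sec intervals) after compound addition in agonist mode. HTR2A-CHO cells were cultured 18 h, then dye-loaded 1 h at 37 C.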

[12] = target: Muscarinic acetylcholine receptor M1 (Homo sapiens) (UniProt P11229); test: Cholinergic receptor muscarinic 1 (CHRM1) small molecule antagonists, cell-based qHTS assay (AID 1963588); note: nearly all actives have a fitted effect of over 40% in size
Chain of Muscarinic acetylcholine receptor M1 (Homo sapiens) (P11229 whole entry, looked up): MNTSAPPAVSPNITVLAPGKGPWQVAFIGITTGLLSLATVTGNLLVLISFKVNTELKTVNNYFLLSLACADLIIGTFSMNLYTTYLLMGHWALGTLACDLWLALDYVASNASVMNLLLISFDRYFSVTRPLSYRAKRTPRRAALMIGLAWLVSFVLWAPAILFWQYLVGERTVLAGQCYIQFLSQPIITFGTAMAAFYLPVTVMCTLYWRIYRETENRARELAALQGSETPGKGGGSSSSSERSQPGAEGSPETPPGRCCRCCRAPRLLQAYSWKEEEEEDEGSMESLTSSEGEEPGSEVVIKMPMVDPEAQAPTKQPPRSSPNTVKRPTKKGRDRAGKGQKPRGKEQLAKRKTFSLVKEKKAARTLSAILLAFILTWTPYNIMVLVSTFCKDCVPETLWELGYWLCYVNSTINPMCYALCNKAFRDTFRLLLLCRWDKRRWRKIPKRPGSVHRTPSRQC
Summary of the method: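 CHRM1-CHO calcium-flux assay, antagonist mode. Cells were seeded 18 h, dye-loaded 1 h at 37 C and given compound for 5 min at RT, then acetylcholine was added at 50nM. FDSS fluorescence was read 3 min; 15 concentrations, three runs.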

[13] = target: Muscarinic acetylcholine receptor M1 (Homo sapiens) (UniProt P11229); test: Cholinergic receptor muscarinic 1 (CHRM1) small molecule agonists, cell-based qHTS assay (AID 1963589); note: nearly all actives have a fitted effect of over 35% in size
Summary of the method: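 CHO cells stably expressing human CHRM1, seeded 18 h at 37 C/5% CO2, dye-loaded 1 h at 37 C, then given compound in agonist mode; intracellular calcium fluorescence read kinetically at 1 s intervals. Fifteen concentrations, three independent runs.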

[14] = cAMP Responsive Elements (CRE) small molecule agonists, cell-based qHTS assay (AID 1963590)
Summary of the method: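 CRE-bla HEK 293T cells in DMEM with 10% dialyzed FBS, NEAA, pyruvate and 25 mM HEPES were plated 18 h at 37 C/5% CO2, then exposed to compounds in DMSO for 3 h before LiveBLAzer B/G FRET substrate addition.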

[15] = cAMP Responsive Elements (CRE) small molecule antagonists, cell-based qHTS assay (AID 1963591; active = well fitted inhibition curve with a large enough effect in the signal ratio in the repeat runs, not every such curve was filed as active; the % refers to the signal ratio)
Summary of the method: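 CRE-bla HEK293T cells were plated 18 h at 37 °C/5% CO2, pinned with compound in DMSO, then stimulated with NKH477 at 0.25 uM final for 3 h. LiveBLAzer B/G FRET substrate was added and plates incubated 2 h at room temperature.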

[16] = target: Beta-2 adrenergic receptor (Homo sapiens) (UniProt P07550); test: Adrenergic beta2 receptor (ADRB2) small molecule antagonists, cell-based qHTS assay (AID 1963592); note: series mostly up to about 92 µM; nearly all actives have a fitted effect of over 50% in size
Chain of Beta-2 adrenergic receptor (Homo sapiens) (P07550 whole entry, looked up): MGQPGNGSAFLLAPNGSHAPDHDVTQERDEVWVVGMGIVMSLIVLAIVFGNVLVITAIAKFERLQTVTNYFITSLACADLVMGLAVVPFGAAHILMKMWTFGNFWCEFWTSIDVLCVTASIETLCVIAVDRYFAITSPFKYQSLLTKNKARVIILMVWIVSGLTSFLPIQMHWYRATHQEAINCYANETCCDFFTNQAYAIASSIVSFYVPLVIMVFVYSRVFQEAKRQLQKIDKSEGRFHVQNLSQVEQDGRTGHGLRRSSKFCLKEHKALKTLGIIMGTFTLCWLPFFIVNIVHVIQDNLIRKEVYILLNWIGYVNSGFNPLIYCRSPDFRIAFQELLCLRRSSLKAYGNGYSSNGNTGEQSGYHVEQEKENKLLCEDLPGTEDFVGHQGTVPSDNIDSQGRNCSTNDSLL
Summary of the method: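 Cells (CHO, stable ADRB2 overexpression) incubated 18-20hr at 37C; compounds added from DMSO; agonist mix (1nM isoproterenol, 100uM IBMX, 25uM Ro-20-1724) added; 0.5hr RT; d2-cAMP and anti-cAMP-cryptate added; 1hr RT; 665/615 nm read.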

[17] = target: D(2) dopamine receptor (Homo sapiens) (UniProt P14416); test: Dopamine D2 receptor (DRD2) small molecule agonists, cell-based qHTS assay (AID 1963594); note: nearly all actives have a fitted effect of over 35% in size
Chain of D(2) dopamine receptor (Homo sapiens) (P14416 whole entry, looked up): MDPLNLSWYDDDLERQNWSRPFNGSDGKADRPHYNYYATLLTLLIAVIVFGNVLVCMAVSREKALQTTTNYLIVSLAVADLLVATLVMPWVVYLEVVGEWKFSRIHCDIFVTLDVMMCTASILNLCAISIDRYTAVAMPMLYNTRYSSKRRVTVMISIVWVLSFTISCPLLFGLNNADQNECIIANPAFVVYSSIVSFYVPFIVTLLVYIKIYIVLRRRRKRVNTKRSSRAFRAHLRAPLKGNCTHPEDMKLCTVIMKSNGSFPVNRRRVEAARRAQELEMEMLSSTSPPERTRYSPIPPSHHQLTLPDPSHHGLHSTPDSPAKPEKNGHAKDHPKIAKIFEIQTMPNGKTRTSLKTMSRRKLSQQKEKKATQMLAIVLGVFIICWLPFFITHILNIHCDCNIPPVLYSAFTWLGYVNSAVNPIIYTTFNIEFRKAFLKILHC
Summary of the method: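 cAMP accumulation in DRD2-HEK293 cells measured by HTRF after 1 h detection; compounds added 10 min before NKH477 (200nM […]) forskolin-analogue stimulation, 30 min at room temperature, with Ro20-1724 present at 0.1 mM final.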

[18] = target: D(2) dopamine receptor (Homo sapiens) (UniProt P14416); test: Dopamine D2 receptor (DRD2) small molecule antagonists, cell-based qHTS assay (AID 1963595; active = well fitted inhibition curve with a large enough effect in the signal ratio in the repeat runs, with a control signal flat; the % refers to the signal ratio)
Summary of the method: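 HTRF cAMP read-out at 665 and 620 nm emission (340 nm excitation). Antagonist mode: compounds were tested against 12 nM quinpirole in DRD2-HEK293 cells, with 200 nM NKH477 raising cAMP and 0.1 mM Ro20-1724 blocking its breakdown.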

[19] = p53 small molecule agonists, cell-based qHTS assay with human liver microsomes: qHTS cell viability counter screen (AID 1963579); note: nearly all actives have a fitted effect of over 45% in size
Summary of the method: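 Viability of p53RE-bla cells is measured as CellTiter-Glo luminescence following a 16 h, 37 C incubation with compound, liver microsomes from human donors and NADPH.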

[20] = target: Beta-2 adrenergic receptor (Homo sapiens) (UniProt P07550); test: Adrenergic beta2 receptor (ADRB2) small molecule agonists, cell-based qHTS assay (AID 1963593);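 note: CHO cells stably overexpressing human ADRB2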
Summary of the method: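 CHO cells stably over-expressing ADRB2 were plated overnight at 37C, then dosed with compounds plus a stimulation mix containing 100uM IBMX and 25uM Ro-20-1724 for 0.5hr at room temperature. cAMP was measured by HTRF competition, 1hr.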
% is set by controls: 0 for no effect and ±100 for the full control effect.

CCn1cc(C(=O)O)c(=O)c2cnc(N3CCNCC3)nc21
inactive: Potency [1] | Potency [2] | Potency [3] | Potency [4] | Potency [5] | Potency [6] | Potency [7] | Potency [8] | Potency [9] | Potency [10] | Potency [11] | Potency [12] | Potency [13] | Potency [14] | Potency [15] | Potency [16] | Potency [17] | Potency [18]

CCCSc1ccc2nc(NC(=O)OC)[nH]c2c1
inactive: Potency [1] | Potency [2] | Potency [3] | Potency [4] | Potency [5] | Potency [6] | Potency [19] | Potency [20] | Potency [17] | Potency [18]

C=C(C)C(=O)OCCC[Si](Cl)(Cl)Cl
inactive: Potency [1] | Potency [2] | Potency [3] | Potency [4] | Potency [5] | Potency [6] | Potency [19] | Potency [8] | Potency [9] | Potency [10] | Potency [11] | Potency [12] | Potency [13] | Potency [15] | Potency [16] | Potency [20] | Potency [17] | Potency [18]

Cl/C(=C\n1cncn1)c1ccc(Cl)cc1Cl
inactive: Potency [1] | Potency [2] | Potency [3] | Potency [4] | Potency [5] | Potency [19] | Potency [7] | Potency [8] | Potency [9] | Potency [10] | Potency [11] | Potency [12] | Potency [13] | Potency [14] | Potency [15] | Potency [16] | Potency [20] | Potency [17]

CC/C(=C(/CC)c1ccc(O)cc1)c1ccc(O)cc1
inactive: Potency [2] | Potency [3] | Potency [4] | Potency [5] | Potency [19] | Potency [7] | Potency [8] | Potency [14] | Potency [15] | Potency [16] | Potency [20] | Potency [18]
active: Potency [1] 42.9 µM and 61.1 µM

O=[N+]([O-])c1ccc2c(c1)Cc1ccccc1-2
inactive: Potency [1] | Potency [2] | Potency [3] | Potency [4] | Potency [6] | Potency [19] | Potency [7] | Potency [8] | Potency [9] | Potency [10] | Potency [11] | Potency [12] | Potency [13] | Potency [14] | Potency [15] | Potency [16] | Potency [20] | Potency [17] | Potency [18]

O=C1C(c2[nH]c3ccc(S(=O)(=O)O)cc3c2O)=Nc2ccc(S(=O)(=O)O)cc21
inactive: Potency [1] | Potency [2] | Potency [5] | Potency [6] | Potency [19] | Potency [7] | Potency [8] | Potency [9] | Potency [10] | Potency [11] | Potency [12] | Potency [13] | Potency [14] | Potency [15] | Potency [16] | Potency [20] | Potency [17]

N[C@@H](CSSC[C@H](N)C(=O)O)C(=O)O
inactive: activity change, negative = cytotoxicity [1] -0.627% [at 0.349 µM] | activity change [2] 1.59% [at 0.217 µM, hits give high values] | activation [4] -0.257% [at 0.217 µM] | activation [5] 0.648% [at 0.249 µM] | activation [6] -1.5% [at 0.249 µM] | activity change, negative = cytotoxicity [19] 1.19% [at 0.249 µM] | activity change, negative = cytotoxicity [7] -2.37% [at 0.249 µM] | activity change, negative = cytotoxicity [8] 0.512% [at 0.249 µM] | activation [9] 2.6% [at 0.249 µM] | activity, negative = inhibition [10] -6.07% [at 0.233 µM] | activity, negative = inhibition [12] 11.3% [at 0.232 µM] | activation [13] 1.52% [at 0.29 µM] | activation [14] 0.0077% [at 0.349 µM] | activity change, negative = inhibition [15] -2.16% [at 0.349 µM] | activity change, negative = inhibition [16] 8.85% [at 0.349 µM] | activation [20] -18.9% [at 0.349 µM] | activation [17] -4.71% [at 0.349 µM] | activity change, negative = inhibition [18] 5.54% [at 0.348 µM]
